Assay results published in the supplement of paper PMC8387472.

Experiments:
Test in all cases: fraction of edited reads among all mapped reads; higher = more Cas9 editing
Settings in all cases: mESC; 2uM; 72 h treatment, harvest day 5
[1] = compound: Cc1cc(C)nc(SCC(=O)Nc2ncc(Cc3cccc4ccccc34)s2)n1
[2] = compound: Cc1ccc(C(=O)NCCCCCC(=O)Nc2ccccc2N)cc1
[3] = compound: Cc1cccc(CC(=O)N2CCc3c2ccc(-c2cn(C)c4ncnc(N)c24)c3F)n1
[4] = compound: NC(=O)c1ccc2nc(-c3ccc(Oc4ccc(Cl)cc4)cc3)[nH]c2c1 [Chk 2 inhibitor II (BML-277)]
Tucidinostat (Chidamide) = compound: Nc1cc(F)ccc1NC(=O)c1ccc(CNC(=O)/C=C/c2cccnc2)cc1 [Tucidinostat (Chidamide)]
Pemetrexed = compound: Nc1nc2[nH]cc(CCc3ccc(C(=O)N[C@@H](CCC(=O)O)C(=O)O)cc3)c2c(=O)[nH]1 [Pemetrexed]
[5] = compound: Nc1ncnc2c1c(-c1cnc3[nH]ccc3c1)nn2C1CCCC1
[6] = compound: O=C(c1cccc(Cl)c1F)N1CCN(Cc2cccc(Nc3nccs3)n2)CC1
Kenpaullone = compound: O=C1Cc2c([nH]c3ccc(Br)cc23)-c2ccccc2N1 [Kenpaullone]
Genistein = compound: O=c1c(-c2ccc(O)cc2)coc2cc(O)cc(O)c12 [Genistein]

Target | fraction of edited reads among all mapped reads [1] | fraction of edited reads among all mapped reads [2] | fraction of edited reads among all mapped reads [3] | fraction of edited reads among all mapped reads [4] | fraction of edited reads among all mapped reads (Tucidinostat (Chidamide)) | fraction of edited reads among all mapped reads (Pemetrexed) | fraction of edited reads among all mapped reads [5] | fraction of edited reads among all mapped reads [6] | fraction of edited reads among all mapped reads (Kenpaullone) | fraction of edited reads among all mapped reads (Genistein)
45.0 (DMSO control at this site: 1-bp insertion 0.017, MH deletion 0.666, edited 0.101) TTACACAGCATGAACTGCTAGGTGATGATGTCAGATTCGGTTTTACTAACTTCTCCAAAAA | 0.195 | 0.111 | 0.151 | 0.127 | 0.0928 | 0.0998 | 0.0941 | 0.069 | 0.233 | 0.139
17.0 (DMSO control at this site: 1-bp insertion 0.112, MH deletion 0.348, edited 0.058) CCATAGCGCGATAAATATGACGGCTCATCCTGTATGACGGCTCATCCTGTATCAACTGTCC | 0.123 | 0.0669 | 0.086 | 0.0753 | 0.0619 | 0.0836 | 0.0703 | 0.0546 | 0.184 | 0.0864
21.0 CGATTGAGAGTCAAACGGGCCAGAAAACTCCGGGAACGGGCCAGAAAACTCCGGGGCATGG | 0.198 | 0.121 |  | 0.14 | 0.116 | 0.124 | 0.103 |  | 0.273 | 0.136
31.0 (DMSO control at this site: 1-bp insertion 0.315, MH deletion 0.329, edited 0.026) ACCTCCACAGGCTGGGTGGCCCGGAGGCTGGGCGGCCCGGAGGCTGGGCTGGGCGAGTATC | 0.0451 | 0.0289 |  |  | 0.0207 | 0.0406 | 0.0296 | 0.0243 | 0.0456 | 0.026
40.0 (DMSO control at this site: 1-bp insertion 0.072, MH deletion 0.192, edited 0.189) GCGAATCAACTGTTCAACAACAGCAGCAGCCACCTGGAGGACTACAGTGGCCTGTCCGTGT | 0.334 | 0.199 | 0.298 | 0.238 | 0.193 | 0.179 | 0.201 | 0.142 | 0.432 | 0.24
27.0 CCAGAATTAGAACATATCATCTGGACCCTTTTCCATCTGGACCCTTTTCCAGCACACCCTG | 0.0968 | 0.0456 |  |  | 0.0322 |  | 0.0403 |  | 0.141 | 0.0708
3.0 (DMSO control at this site: 1-bp insertion 0.109, MH deletion 0.149, edited 0.09) TGCTAGCGCCCCCACAAAGCGGACCAGCCAGCACTATAGGGAATAAGGCCAACTTGCACCC | 0.162 | 0.0928 | 0.145 | 0.126 | 0.0815 | 0.12 | 0.0841 | 0.0816 | 0.193 | 0.13
0.0 (DMSO control at this site: 1-bp insertion 0.463, MH deletion 0.339, edited 0.14) AGGATTACCGAGACCTACGCGAACCGAAATCGCTGTCCGGTGCGCAAGCAGGGCTGGCGTC | 0.241 | 0.152 | 0.222 | 0.17 | 0.139 | 0.149 | 0.173 | 0.122 | 0.329 | 0.187
15.0 GCGCCTCCAATGACCCAGTGGGATCCTACTCCATAATGGGATCCTGGGGATTCCTCGCTCC | 0.136 | 0.0776 |  |  | 0.0802 |  |  |  |  | 0.132
7.0 (DMSO control at this site: 1-bp insertion 0.128, MH deletion 0.374, edited 0.098) TACTCAACCGAGACCTACGCGAACCGAAATCGTATGCCGGTGCGCAAGCAGGGCTGGCGTC | 0.173 | 0.0971 | 0.138 | 0.128 | 0.1 | 0.1 | 0.096 | 0.0816 | 0.195 | 0.124
16.0 (DMSO control at this site: 1-bp insertion 0.172, MH deletion 0.29, edited 0.05) CGGACTGCACACATGGGTAGGATCGTGCACGCGAGGTAGGATCGTGCACGCGAAGTTATTC | 0.0974 | 0.052 | 0.0804 | 0.0597 | 0.0541 | 0.0594 | 0.0586 | 0.043 | 0.128 | 0.0716
39.0 (DMSO control at this site: 1-bp insertion 0.328, MH deletion 0.371, edited 0.204) CTGCACAGTCACTTAGGATAGGAGAAGATGATGTATAGGGTTTAGTGGGAGATGTTGCAAG | 0.3 | 0.189 | 0.29 | 0.229 | 0.184 | 0.177 | 0.196 | 0.141 | 0.328 | 0.231
33.0 (DMSO control at this site: 1-bp insertion 0.008, MH deletion 0.771, edited 0.112) CATTAAGAGCAGCTGCCGGCCCCCAAGTGGACAGAGCTGGCCCTGCTGATTCAACAGTGCA | 0.187 | 0.109 | 0.168 | 0.147 | 0.108 | 0.111 | 0.108 | 0.0838 | 0.237 | 0.146
34.0 (DMSO control at this site: 1-bp insertion 0.184, MH deletion 0.385, edited 0.103) ATTATAGGACCCTGAGGGAGCAGAGATGTGGGAATGGGGGCCGAGCCAATTGTGATGTAAG | 0.159 | 0.112 | 0.134 | 0.113 | 0.104 | 0.0912 | 0.0944 | 0.0799 | 0.18 | 0.112
